An excerpt weighted towards active compounds, which were near 3.5% of everything screened.
Anthrax LF prot: Bacillus anthracis LF protease inhibitors, primary screen, biochemical, multiplex microsphere, MLPCN library. Lethal factor (Bacillus anthracis), P15917. multiplex microsphere protease cleavage assay. inhibition, % at 10 µM. 360,000 compounds, 0.12% hits. AID 588501, 2011; note: plate controls were buffer without enzyme for full effect and enzyme alone for no effect
Target sequence (P15917 whole entry, looked up): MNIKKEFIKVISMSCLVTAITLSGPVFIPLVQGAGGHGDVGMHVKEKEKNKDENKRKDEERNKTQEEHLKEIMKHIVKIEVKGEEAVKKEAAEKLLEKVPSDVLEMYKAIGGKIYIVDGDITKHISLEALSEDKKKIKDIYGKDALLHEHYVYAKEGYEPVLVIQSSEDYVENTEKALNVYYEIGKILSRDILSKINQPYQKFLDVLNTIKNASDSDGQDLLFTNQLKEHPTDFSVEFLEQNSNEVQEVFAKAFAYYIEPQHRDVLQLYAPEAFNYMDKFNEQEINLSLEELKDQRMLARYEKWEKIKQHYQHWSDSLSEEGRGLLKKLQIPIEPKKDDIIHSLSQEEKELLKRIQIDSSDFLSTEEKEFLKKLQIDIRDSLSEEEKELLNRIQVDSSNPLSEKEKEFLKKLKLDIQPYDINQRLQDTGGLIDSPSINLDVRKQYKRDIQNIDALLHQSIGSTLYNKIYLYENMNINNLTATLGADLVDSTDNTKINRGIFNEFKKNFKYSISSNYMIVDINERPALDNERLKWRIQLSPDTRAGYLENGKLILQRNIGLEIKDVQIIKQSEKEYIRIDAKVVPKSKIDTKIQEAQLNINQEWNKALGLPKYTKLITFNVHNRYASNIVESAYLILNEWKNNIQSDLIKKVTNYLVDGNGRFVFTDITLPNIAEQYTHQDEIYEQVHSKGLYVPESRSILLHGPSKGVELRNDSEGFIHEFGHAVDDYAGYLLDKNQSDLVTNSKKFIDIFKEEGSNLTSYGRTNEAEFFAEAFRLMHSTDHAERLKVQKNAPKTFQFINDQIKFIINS
BH1578 lux ind: inducers of Vibrio cholerae quorum light production without autoinducers, primary screen, BH1578 luxS cqsA deficient, single point; V. cholerae BH1578 lux reporter, luminescence, 6 h; activation, % at 18.7 µM; 350,000 compounds, 0.16% hits; in the data active = activation mostly above about 9.7%, no sharp cut-off; inconclusive = no clear call, values can overlap the other calls; inactive = mostly below about 3.7%
BoNT F protease: BoNT/F light chain protease inhibitors, primary screen, biochemical, flow cytometry, MLPCN library; Botulinum neurotoxin type F light chain protease (Clostridium botulinum); Multiplex microsphere protease cleavage assay; inhibition, % at 10 µM; 360,000 compounds, 0.22% hits; in the data active = inhibition above about 35%, passing the limit was not always enough; inconclusive = no clear call, values can overlap the other calls; note: plate controls were buffer without enzyme for full effect and enzyme alone for no effect
BoNT A protease: BoNT/A light chain protease inhibitors, primary screen, biochemical, flow cytometry, MLPCN library. Botulinum neurotoxin type A light chain protease (Clostridium botulinum A str. ATCC 3502). multiplex microsphere protease substrate cleavage. inhibition, % at 10 µM. 360,000 compounds, 0.17% hits; note: plate controls were buffer without enzyme for full effect and enzyme alone for no effect
Autofluor counter: counter-screen for toxin protease inhibitors: compound fluorescence; compound autofluorescence counterscreen, microsphere flow cytometry; stronger effect = higher value; fluorescence intensity (concentration not given with the values); AID 624483; 360,000 compounds, 3.1% hits; in the data active = fluorescence intensity above about 16000; inconclusive = no clear call, values can overlap the other calls
BoNTA LC inh 1: BoNT/A light chain protease inhibitors, confirmation, biochemical, flow cytometry, cherry pick 1 | multiplex microsphere protease assay | 720 compounds, 3% hits | AID 602139, 2011 | shares compounds with BoNT F protease | inhibition, % at 10 µM; in the data active = inhibition above about 32%
BoNT-F LC CP1: BoNT/F light chain protease inhibitors, confirmation, biochemical, flow cytometry, cherry pick 1. multiplex microsphere protease cleavage assay. 720 tested, under 10 active. shares compounds with BoNT F protease. inhibition, % at 10 µM; call rule not given here
Anthrax LF CP1: Bacillus anthracis LF protease inhibitors, confirmation, biochemical, multiplex microsphere, cherry pick 1; inhibition, % at 10 µM; shares compounds with BoNT F protease; AID 602142, 2011; multiplex microsphere protease cleavage assay; 720 tested, under 10 active; call rule not given here
The depositor's hits bear a star; i = inactive; ? = inconclusive; . = no result shown. Cut-off read from the data, not from the text of the source, unless noted: active = inhibition above about 30%; inconclusive = no clear call, values can overlap the other calls; inactive = below that.

SMILES	Anthrax LF prot	BH1578 lux ind	BoNT F protease	BoNT A protease	Autofluor counter	BoNTA LC inh 1	BoNT-F LC CP1	Anthrax LF CP1
CCOC(=O)C1CCN(C(=O)Nc2ccc(OCc3ccccc3)cc2)CC1	30.8*	i	?	-4.4	3889	0.3	0.2	-3.9
O=[N+]([O-])c1cccc(S(=O)(=O)N2CCCC2)c1	-2.0	-0.6	32.8	3.0	2590	-1.9	-3.6	-3.9
COc1cc(C(=O)NCCC(=O)NC2CCCCC2)cc(OC)c1OC	-0.4	-1.0	-1.3	1.5	4953	.	.	.
COc1ccc(CNC(=O)CSc2nnc(NC(=O)C3CC3)s2)cc1	-1.9	i	34.9*	-0.4	3716	0.1	0.3	-0.3
COC(=O)CSc1nnc(-c2ccc(S(=O)(=O)N3CCC(C)CC3)cc2)o1	.	-0.3	.	.	.	.	.	.
FC(F)(F)c1nc(SCc2ccccc2)n[nH]1	11.1	-0.5	18.7	-2.2	3280	.	.	.
O=C(CCC(=O)NC1CCCCCCC1)Nc1nnc(C(F)(F)F)s1	-1.2	-0.4	-6.5	-1.2	8566	.	.	.
CN(C)c1cccc(C(=O)NCCCn2ccc3ccccc32)c1	1.5	-0.1	0.2	-2.1	5879	1.2	-1.2	0.9
Cn1cc(CC(=O)NCCCN2CCCC2)c2ccccc21	8.1	-0.3	35.9*	4.3	3978	1.2	-2.3	0.2
O=C(Nc1ccccc1)OC1CCCCc2cccnc21 (stereo not drawn)	30.1*	i	?	?	3832	0.8	2.4	-2.3
Cn1c(=O)c2c(nc(SCCN3CCOCC3)n2C)n(C)c1=O	1.3	-0.2	?	-6.2	4174	.	.	.
CC1=CCC2C(=O)N(c3ccc4ccccc4n3)C(=O)C2C1 (stereo not drawn)	2.4	1.3	-7.3	0.7	2857	.	.	.
CCC(=O)Nc1ccc(S(=O)(=O)N2CCCCC2)cc1OC	0.2	-0.2	-7.5	-0.7	10577	.	.	.
Cc1cc2ccccc2n1CCNC(=O)C1CCCC1	7.1	5.6	-98.7	162.8*	909	0.9	-0.5	-0.2
COc1cc(OC)cc(C(=O)NCCn2ccc3ccccc32)c1	3.5	-1.3	3.6	5.4	6827	-0.1	-5.3	4.1
O=C(NCc1ccco1)c1cc(-c2ccccc2)c(N2CCOCC2)s1	0.0	i	11.5	0.2	3802	.	.	.
Clc1ccccc1N1CCN(Cc2ccco2)CC1	17.1	i	50.3*	2.0	3623	-1.2	-3.0	-2.3
CCC(=O)NCc1ccc2[nH]c(C)cc2c1	-4.3	i	-21.2	4.7	5156	-0.7	-6.1	2.0
O=C(c1cccs1)N1CCN(C2CCN(Cc3ccccc3)CC2)CC1	2.9	i	5.3	0.1	3609	.	.	.
COc1ccc(Cc2nnc(NC(=O)c3ccccc3Cl)s2)cc1OC	-12.7	1.2	?	0.5	4120	.	.	.
O=C(CCNC(=O)c1ccccc1)NCCc1ccc(Cl)cc1	37.6*	2.0	-8.7	1.4	3849	-1.3	-7.0	-1.0
O=C(NCC(=O)N1CCCC1)c1ccc(Cl)cc1	31.3*	-0.1	13.1	0.1	2980	0.4	-2.9	-0.5
CCN(C(=O)COc1nc(C)cc(C)c1C#N)c1ccccc1	37.5*	-0.3	2.7	0.7	2941	-0.2	-3.7	2.2
CCOc1ccccc1Nc1nc(-c2sc(C)nc2C)cs1	1.8	-0.5	40.6*	6.7	4650	0.0	-0.8	-3.7
Cc1ccccc1N=C1Nc2ccccc2N[C@]12C[C@H]1CCC(=O)N3CC[C@@H](C2)[C@@H]13	-0.8	i	-3.4	-0.6	3898	.	.	.
SMILES	Anthrax LF prot	BH1578 lux ind	BoNT F protease	BoNT A protease	Autofluor counter	BoNTA LC inh 1	BoNT-F LC CP1	Anthrax LF CP1
O=C1CCCc2c1cc(-c1ccccc1)n2-c1ccc(O)cc1	-0.5	-0.3	-3.4	-0.3	2007	.	.	.
CC(C)(C)NC(=O)C1Cc2ccccc2CN1 (stereo not drawn)	-5.2	-0.3	2.3	-0.4	4343	.	.	.
COc1ccc(C2=NN(C(=O)CN3CCCC3)C(c3ccc(OC)cc3)C2)cc1 (stereo not drawn)	33.6*	0.9	56.8*	2.5	4751	-1.4	-6.7	-1.4
COc1cc(NC(=O)c2c(OC)cccc2OC)ccc1NC(=O)c1cc2ccccc2o1	32.0*	-0.3	-38.8	-2.4	3480	0.9	-1.4	-0.2
COc1cccc(CN(CC(=O)NCc2ccccc2)C(=O)c2csnn2)c1	-0.7	1.2	9.3	0.3	5538	.	.	.
CCOC(=O)CCCCC(=O)c1[nH]c(=O)[nH]c1CSCCO	2.8	1.6	64.5*	8.0	5536	0.9	-3.2	-5.3
CCOC(=O)C1CCN(CC(=O)c2c(C)n(C)c3ccc(OC)cc23)CC1	-11.0	-0.6	38.6*	-2.3	3128	2.0	1.8	3.1
N#Cc1c(N)nc2c(c1-c1ccc(F)cc1)c(=O)nc1sccn12	-1.9	i	-2.8	-0.8	4265	.	.	.
CCCn1nnnc1NCc1ccccc1OCC	0.6	-0.2	?	-1.1	3978	.	.	.
COc1ccccc1Cn1c(=S)[nH]c2ccc(Br)cc2c1=O	30.8*	-0.6	-3.3	2.1	3774	-0.6	-3.6	-0.9
O=[N+]([O-])c1ccc(Sc2cccc3cccnc23)c2cccnc12	30.4*	-0.6	8.5	24.4	4230	17.4	4.4	12.9
O=C(Nc1nc(-c2ccccc2)c(-c2ccccc2)s1)c1ccc(S(=O)(=O)N2CCCCC2)cc1	-6.1	0.7	-7.3	-0.3	11466	-1.1	-6.5	-4.9
CCCOc1ccc(-c2nc(C#N)c(NCCCn3ccnc3)o2)cc1	-37.7	i	57.7*	58.2*	?	-1.4	-3.0	0.3
Cc1ccccc1NC(=O)CN(c1ccc(F)cc1)S(C)(=O)=O	-4.7	i	42.4*	-0.1	3419	0.5	-4.9	-1.7
CCOC(=O)C1CCN(C(=O)CSc2ccccc2Cl)CC1	3.3	-0.3	3.0	0.7	4658	.	.	.
O=C(NCc1ccc(Cl)cc1)c1cc(-c2ccco2)on1	-0.6	i	-11.3	-1.0	11224	.	.	.
C=CCSc1nnc2c(n1)OC(C)=Nc1ccc(Br)cc1-2	-0.4	-0.6	5.3	1.3	4912	.	.	.
COc1cc(C)c(S(=O)(=O)N2CCN=C2c2ccccc2)cc1C	-0.6	i	3.1	0.6	2399	.	.	.
Cc1ccc(OCC2Cn3c(nc4c3c(=O)[nH]c(=O)n4C)O2)cc1C (stereo not drawn)	31.3*	1.2	14.4	2.1	3017	-0.6	-9.9	1.7

Assay outcomes deposited in PubChem by several laboratories.
